Source: PubChem BioAssay
Shown are actives, neighbours in structure and some others; about 3% of the full set was active somewhere.
LGR2 antag: inhibitors of bursicon-induced Drosophila LGR2 receptor cAMP signaling; AID 720647; inhibition, % at 9.99 µM; HEK293 LGR2, CRE-luciferase, bursicon-stimulated, 4 h; 0.35% of 380,000 active;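 active = drop in luminescence signal, shown as inhibition above about 50% in the replicate tests, limit read from the data, passing the limit was not always enough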;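 note: agonist challenge used bursicon conditioned medium at about half maximal strength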
TWEAK Fn14 block: blocks TWEAK-Fn14 interaction in a reporter cell assay; TWEAK-stimulated Fn14 reporter cells, luciferase luminescence, 8 h; inhibition, % at 10 µM; 2% of 360,000 active; AID 1159606; in the data active = inhibition above about 50%
TRPM1 prom inh: inhibitors of MITF-driven TRPM1 promoter in melanoma cells. SK-MEL-5 TRPM1 promoter luciferase, 24 h. 0.83% of 330,000 active. inhibition, % at 12.5 µM. AID 488899;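 active = mean inhibition across replicates of 60% or more, whatever share of single replicates reaches that level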
EBV LMP1 NFkB: Epstein-Barr LMP1 NF-kappaB reporter inhibition. 0.69% of 350,000 active. inhibition, % at 12.5 µM. AID 504558. LMP1-induced NF-kappaB luciferase reporter cells, luminescence; in the data active = inhibition above about 41%;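 note: 0% = neutral control wells and 100% = reference inhibitor control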
TROY NFkB inh: inhibitors of TROY-dependent NF-kB signaling; Q293 LMP1-TROYcd NF-kB luciferase reporter, 4 h; inhibition, % at 10 µM; 0.98% of 360,000 active; AID 1347056;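 active = compounds whose plate-normalised and pattern-corrected inhibition of the luciferase reporter signal at the single screening dose is 50% or more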
MITF act: MITF TRPM1 promoter activation in melanoma cells | SK-MEL-5 TRPM1-promoter luciferase, 24 h; % of positive control, neutral wells = 0 | activation, % at 12.5 µM | 0.75% of 300,000 active;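 active = mean activation of at least 80% with every replicate also reaching 80%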;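 note: 0% = neutral control wells and 100% = parthenolide positive control wells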
Starred values were filed as active, the others as inactive; ? = inconclusive; nt = no result shown.

SMILES	LGR2 antag	TWEAK Fn14 block	TRPM1 prom inh	EBV LMP1 NFkB	TROY NFkB inh	MITF act
Cn1cnc(S(=O)(=O)N2[C@@H]3CNC[C@H]2C3c2ccc(-c3ccccc3F)cc2)c1 (some centres undefined)	14	nt	nt	nt	nt	nt
O=C(O)Cn1ncc2ccccc2c1=O	13	13	-19	-17	10	21
O=C(Cc1cccs1)Nc1nc2c(ccc3ccccc32)s1	-56	50*	10	-4	-5	-7
COc1ccc(NC(=O)N(C)C[C@@H]2OCCCC[C@@H](C)Oc3ccc(NC(=O)Nc4ccc(F)cc4)cc3C(=O)N([C@@H](C)CO)C[C@@H]2C)cc1	-28	nt	nt	nt	nt	nt
COCC#Cc1ccc([C@H]2[C@H]3CN(C(=O)c4ccncc4)CC(=O)N3[C@H]2CO)cc1	13	nt	nt	nt	nt	nt
COc1ccc(NC2=Nc3ccccc3CC2)cc1	nt	38	-87	-19	-16	91*
O=C(NC(=S)/C(=C1\CCCCCN1)[N+](=O)[O-])c1ccccc1	nt	99*	27	40*	87*	-27
C/C(=N\NC(=O)c1ccccc1NC(=O)c1ccc(Cl)cc1)c1ccncc1	?	0	47	54*	18	-46
C[C@@H]1CN([C@H](C)CO)C(=O)c2cc(-c3cccc(C#N)c3)cnc2O[C@H]1CN(C)C(=O)C1CC1	-11	nt	nt	nt	nt	nt
C#CCN(C[C@@H]1[C@@H](OC(=O)NCC2CCCCC2)[C@@H](OC(=O)NCC2CCCCC2)Cn2c(=O)ccc(=O)n21)S(=O)(=O)c1ccc(C)cc1	72*	107*	nt	90*	74*	nt
CCC(=O)N1CCC2(CC1)CN(Cc1ccc(Cl)cc1)[C@H](CO)c1[nH]c3cc(OC)ccc3c12	-8	nt	nt	nt	nt	nt
CCOC(=O)C1CCCN(C(=O)C(C)(C)Oc2ccc(Cl)cc2)C1 (centres undefined)	-12	86*	2	1	19	2
O=c1c2cnn(-c3ccccc3)c2nc(-c2ccco2)n1-c1ccccc1	nt	55*	32	6	16	-30
COc1ccc(-c2csc3ncnc(NCCN4CCOCC4)c23)cc1	nt	45	1	46*	43	0
Cc1cc(C)c2cc3c(N)c(C(=O)Nc4c(C)[nH]c(=O)[nH]c4=O)sc3nc2c1	13	66*	30	12	16	-26
Cc1nc2ccccn2c1C(=O)/C=C/c1cccc([N+](=O)[O-])c1	24	94*	71*	32	36	-66
Cc1nnc(SCc2cnc(-c3ccc(C(C)C)cc3)s2)n1C	nt	33	12	43*	-9	nt
O=c1c2ccccc2oc2cc(-c3ccc4cc[nH]c4c3)ccc12	nt	7	-122	-36	-29	129*
CS(=O)(=O)N(CCc1ccccc1)CC(=O)NCc1ccco1	nt	82*	-3	-7	nt	5
C[C@H]1CN([C@@H](C)CO)C(=O)c2cc(NC(=O)c3ccncc3)ccc2O[C@@H]1CN(C)CC1CCCCC1	21	nt	nt	nt	nt	nt
Clc1ccc(-c2nc3n(n2)Cc2ccccc2-3)cc1	nt	52*	-14	-33	-34	nt
CCN(CC)C(=O)[C@H]1C[C@H](CC(=O)NCC23CC4CC(CC(C4)C2)C3)C(=O)N2CCc3c([nH]c4ccc(Cl)cc34)[C@]12C	14	54*	12	-6	45	-11
COc1cccc(NC(=O)N2C[C@H](O)COC[C@@H]3O[C@@H](CC(=O)NCc4ccccc4F)CC[C@H]32)c1	-15	nt	nt	nt	nt	nt
Cc1nc(N)sc1-c1csc(Nc2ncccn2)n1	-19	50*	40	6	33	-41
CCCOc1ccc(N2C(=O)CC(NCCc3ccc(S(N)(=O)=O)cc3)C2=O)cc1 (centres undefined)	nt	4	5	-3	8	-4
SMILES	LGR2 antag	TWEAK Fn14 block	TRPM1 prom inh	EBV LMP1 NFkB	TROY NFkB inh	MITF act
Cc1onc(C(=O)N2CCC(C(N)=O)CC2)c1-c1ccccc1Cl	nt	87*	-5	7	1	10
Cc1oc(-c2ccccc2)nc1CSc1nc2c(c(=O)[nH]1)CCC2	0	1	-2	-2	44	-2
C[C@@H]1CN([C@@H](C)CO)C(=O)c2cc(NC(=O)CCC(F)(F)F)ccc2O[C@@H]1CN(C)Cc1ccc(Oc2ccccc2)cc1	-9	nt	nt	nt	nt	nt
O=C(Nc1cc(C(F)(F)F)ccc1N1CCOCC1)c1ccccc1F	nt	62*	-1	4	nt	-1
O=C(CC1C[C@H](C(=O)N2CCCCC2)[C@@]2(CCc3ccccc3)c3[nH]c4ccccc4c3CCN2C1=O)NCc1cccc(C(F)(F)F)c1 (some centres undefined)	19	49	30	3	18	-26
O=C(Nc1cccc(O)c1)c1ccc(NC(=O)c2cccs2)cc1	-42	-18	-102	-8	-60	103*
CN1CCN(Cc2c(O)ccc3occ(C(=O)c4ccccc4)c23)CC1	nt	8	15	-1	4	-11
CC1(C)CC(=O)C=C(C#CC2(O)CCCCC2)C1	15	64*	nt	-6	8	nt
O=C(c1ccc(-c2nnc(-c3ccccc3)o2)cc1)N1CCCCCC1	nt	57*	-15	16	30	12
Nc1ccccc1C#Cc1ccccc1	-141	-14	-123	-46	-84	133*
CN(C)C(=O)[C@@H]1[C@@H](CO)[C@@H]2Cn3c(ccc(C4=CCCCC4)c3=O)[C@H]1N2Cc1ccncc1	6	nt	nt	nt	nt	nt
CN1[C@@H]2c3ccc(-c4cccc(F)c4)c(=O)n3C[C@H]1[C@H](CO)[C@H]2C(=O)Nc1nccs1	-23	nt	nt	nt	nt	nt
CCC(=O)Nc1ccc(N2CCN(C(=O)c3ccccc3C)CC2)cc1	nt	-1	1	-3	-3	2
COCC(=O)N1C[C@@H](C)[C@H](OC)CN(C)C(=O)c2ccc(NC(=O)NC(C)C)cc2OC[C@H]1C	-7	nt	nt	nt	nt	nt
COc1ccc([N+](=O)[O-])cc1NC(=S)NC(NC(=O)C(c1ccccc1)c1ccccc1)C(Cl)(Cl)Cl (centres undefined)	nt	63*	19	37	24	-17
CC(NC1CCCC1)c1ccccc1 (centres undefined)	nt	16	-5	-1	76*	5
S=C(c1ccc(-c2ccccc2Cl)o1)N1CCCCC1	-62	-9	-67	-30	-49	67
COc1ccc(NS(=O)(=O)c2cc(NC(=O)CNC(=O)c3cccc(OC)c3)ccc2C)cc1	-8	-14	69*	-17	-12	-67
C[C@@H]1CN([C@H](C)CO)C(=O)c2cc(NS(C)(=O)=O)ccc2O[C@@H](C)CCCCO[C@H]1CN(C)Cc1ccc(C(F)(F)F)cc1	9	nt	nt	nt	nt	nt
COc1ccc(NC(=O)c2ccc3nccnc3c2)cc1	nt	34	-64	-25	nt	71
O=C(Cc1ccc(Cl)cc1)OCc1nnc(-c2ccccc2)o1	-5	-22	-1	-3	-3	1
Cc1nn(Cc2ccc(Cl)cc2)c(C)c1NC(=O)c1noc2c1CCc1ccccc1-2	3	69*	-10	6	57*	6
O=C(Nc1ccc2c(c1)OCCO2)c1cc2sccc2n1Cc1ccccc1	nt	53*	-10	-5	24	14
COc1cc2c(cc1OC)C(c1ccc(-c3ccc(Cl)cc3Cl)o1)=NCC2	nt	50*	22	4	35	nt
